Assay results as given in PubChem BioAssay (NCATS).
Inconclusive results are not listed. The source made the active and inactive calls. Calls follow the shape of the dose curve; as a rule, active = well fitted inhibition curve with a large enough effect; inconclusive = small, poorly fitted or top-dose-only effect; inactive = flat fitted curve, though single readings scatter.

Key:
[1] = system: N140; experiment: qHTS profiling for inhibitors of Plasmodium falciparum proliferation (AID 504749); also: potency is read from the fitted curve at half-maximal effect; conditions: P. falciparum in erythrocytes, SYBR Green DNA, 72 h; series mostly up to 28.7 µM
Method in brief: (§1)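 P. falciparum-infected erythrocytes (0.3% parasitemia, 2.5% hematocrit final) were exposed to compounds for 72 h at 37 C in 5% CO2, then lysed with SYBR Green buffer overnight at room temperature; parasite DNA fluorescence was normalized to artemisinin and DMSO controls.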

[2] = system: P93_24; experiment: as above; conditions: P. falciparum in erythrocytes, SYBR Green DNA, 72 h; series mostly up to 28.7 µM
Method in brief: as §1

[3] = system: P94_40; experiment: as above; conditions: P. falciparum in erythrocytes, SYBR Green DNA, 72 h; series mostly up to 28.7 µM
Method in brief: as §1

[4] = system: PAD; experiment: as above; conditions: P. falciparum in erythrocytes, SYBR Green DNA, 72 h; series mostly up to 28.7 µM
Method in brief: as §1

[5] = system: PC15; experiment: as above; conditions: P. falciparum in erythrocytes, SYBR Green DNA, 72 h; series mostly up to 28.7 µM
Method in brief: as §1

[6] = system: PC26; experiment: as above; conditions: P. falciparum in erythrocytes, SYBR Green DNA, 72 h; series mostly up to 28.7 µM
Method in brief: as §1

[7] = system: PC49; experiment: as above; conditions: P. falciparum in erythrocytes, SYBR Green DNA, 72 h; series mostly up to 28.7 µM
Method in brief: as §1

[8] = system: SC27B; experiment: as above; conditions: P. falciparum in erythrocytes, SYBR Green DNA, 72 h; series mostly up to 28.7 µM
Method in brief: as §1

[9] = system: TAB113; experiment: as above; conditions: P. falciparum in erythrocytes, SYBR Green DNA, 72 h; series mostly up to 28.7 µM
Method in brief: as §1

[10] = system: TAB165; experiment: as above; conditions: P. falciparum in erythrocytes, SYBR Green DNA, 72 h; series mostly up to 28.7 µM
Method in brief: as §1

[11] = system: W2; experiment: as above; conditions: P. falciparum in erythrocytes, SYBR Green DNA, 72 h; series mostly up to 28.7 µM
Method in brief: as §1

[12] = system: CRL-7250; experiment: Cytotoxic Profiling of Annotated Libraries Using Quantitative High-Throughput Screening (AID 1296008); conditions: Five cell lines viability, CellTiter-Glo ATP luminescence, 48-72 h; max response: hits give low values; also: potency is read from the fitted curve at half-maximal effect; as to max response: % is scaled to controls: 0 for no effect and ±100 for the full control effect
Method in brief: (§2)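 Compounds were pin-transferred onto cells and incubated 48 or 72 hr at 37 degree Celsius, 95% humidity. CellTiter-Glo was added, plates sat 10 min at room temperature, then ATP-coupled luminescence was imaged as the viability read-out.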

[13] = system: HEK293; experiment: as above; conditions: Five cell lines viability, CellTiter-Glo ATP luminescence, 48-72 h; max response: hits give low values
Method in brief: as §2

[14] = system: HaCat; experiment: as above; conditions: Five cell lines viability, CellTiter-Glo ATP luminescence, 48-72 h; max response: hits give low values
Method in brief: as §2

[15] = system: KB-3-1; experiment: as above; conditions: Five cell lines viability, CellTiter-Glo ATP luminescence, 48-72 h; max response: hits give low values
Method in brief: as §2

[16] = system: NIH3T3; experiment: as above; conditions: Five cell lines viability, CellTiter-Glo ATP luminescence, 48-72 h; max response: hits give low values
Method in brief: as §2

[17] = system: JCK; experiment: qHTS profiling for inhibitors of Plasmodium falciparum proliferation (AID 504749); also: potency is read from the fitted curve at half-maximal effect; conditions: P. falciparum in erythrocytes, SYBR Green DNA, 72 h; series mostly up to 28.7 µM
Method in brief: as §1

[18] = system: TAB109; experiment: as above; conditions: P. falciparum in erythrocytes, SYBR Green DNA, 72 h; series mostly up to 28.7 µM
Method in brief: as §1

[19] = system: HEK293T; experiment: qHTS assay to identify novel small-molecules to repurpose for Merkel cell carcinoma treatment (AID 1296009); conditions: MCC and control cell lines, CellTiter-Glo viability, 72 h; at 44.8 µM (top of the series) unless noted
Method in brief: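 Cells exposed to NPC (8-point) and MIPE (11-point) compound dilutions for 72 hr at 37 degree celsius; viability read by CellTiter-Glo luminescence, normalized to no-cell and DMSO in-plate controls.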
Also: nearly all actives have a fitted effect of over 60% in size.

CC1=C(C)C(=O)C(CCCCC#CCCCC#CCO)=C(C)C1=O
inactive: Potency [7] | max response [12] -2.8% | max response [14] -15.6% | max response [15] -7.44% | max response [16] -8.8%
active: Potency [1] 7.94 µM | Potency [2] 5.01 µM | Potency [3] 8.91 µM | Potency [4] 4.47 µM | Potency [5] 8.91 µM | Potency [6] 7.57 µM | Potency [8] 7.08 µM | Potency [9] 7.94 µM | Potency [10] 5.01 µM | Potency [11] 6.01 µM | Potency [13] 16.8 µM

CCN(CC)CCNC(=O)c1cc(S(C)(=O)=O)ccc1OC
inactive: Potency [17] | Potency [1] | Potency [2] | Potency [3] | Potency [4] | Potency [5] | Potency [7] | Potency [8] | Potency [18] | Potency [9] | Potency [10] | max response [12] 1.79% | max response [13] -8.18% | max response [14] -0.825% | max response [15] 6.27% | max response [16] -1.98%

C[C@H](CS)C(=O)N1CCC[C@H]1C(=O)O
inactive: Potency [17] | Potency [1] | Potency [2] | Potency [3] | Potency [4] | Potency [5] | Potency [6] | Potency [7] | Potency [8] | Potency [18] | Potency [9] | Potency [10] | Potency [11] | max response [12] 1.04% | max response [13] -1.78% | max response [14] 2.06% | max response [15] 0.626% | max response [16] -6.68%

NC(N)=NC(=O)Cc1c(Cl)cccc1Cl
inactive: Potency [9] | max response [12] -2.41% | max response [14] -14.8% | max response [15] 6.63% | max response [16] 3.43%
active: Potency [6] 7.57 µM | Potency [11] 6.75 µM | Potency [13] 8.41 µM

CCCN(CCC)C(=O)C(CCC(=O)O)NC(=O)c1ccccc1 (centres undefined)
inactive: max response [12] -4.87% | outcome [13] | max response [14] 4.34% | max response [15] 20.1% | max response [16] -2.14% | outcome [19]

CC(=O)[C@]1(O)Cc2c(O)c3c(c(O)c2[C@@H](O[C@H]2C[C@H](N)[C@H](O)[C@H](C)O2)C1)C(=O)c1ccccc1C3=O
active: Potency [17] 8.91 µM | Potency [1] 4.47 µM | Potency [2] 4.47 µM | Potency [3] 3.16 µM | Potency [4] 5.01 µM | Potency [5] 8.91 µM | Potency [7] 7.08 µM | Potency [8] 5.01 µM | Potency [18] 3.98 µM | Potency [9] 4.47 µM | Potency [10] 3.16 µM | Potency [11] 1.69 µM | Potency [12] 0.237 µM | Potency [13] 0.0335 µM | Potency [14] 0.0596 µM | Potency [15] 4.61 µM | Potency [16] 0.0841 µM

N[C@@H](COP(=O)(O)O)C(=O)O
inactive: outcome [12] | max response [13] -2.26% | max response [15] -0.563% | max response [16] -2.11%

CCCN(CCC)CCc1cccc2c1CC(=O)N2
inactive: Potency [17] | Potency [1] | Potency [2] | Potency [3] | Potency [4] | Potency [5] | Potency [6] | Potency [7] | Potency [8] | Potency [18] | Potency [9] | Potency [10] | Potency [11] | max response [12] 1.13% | outcome [13] | max response [14] -2.54% | max response [15] -0.569% | max response [16] -15.5% | outcome [19]
